The results in this text go back to PubChem BioAssay.

Molecules are shown by their SMILES. Measured potencies and affinities stand elsewhere. Unmarked numbers belong to inactive results.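 How the source made its calls: active means a fitted half-maximal concentration no higher than twice the top valid tested dose, with signal falling as cells die; inconclusive means flat curve between -70% and -30%, or poor fit; inactive means the rest, including signal rising instead of falling.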

The assay in a line: viability loss in HeLa cells – cell-based, ATP luminescence, cherry-pick samples, cytotoxicity control, dose response (AID 687004).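 Further: 0% = neutral control median and -100% = staurosporine 10 µM control median.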 As to conditions: ATP luminescence (CellTiter-Glo), 48 h; series mostly up to 26 µM; activity change, negative = cytotoxicity: at the top concentration. In general terms: ATP-based viability assays read luminescence as a measure of living cells.
`COc1ccc(N(C)C(=O)c2cn(CC(C)C)c(=O)c3cc(OC)c(OC)cc23)c(OC)c1`: the “activity change, negative = cytotoxicity” value was 12.6%.

For `Cc1ccc(S(=O)(=O)N[C@H]2CC[C@H](CC(=O)NCc3ccccc3F)O[C@H]2CO)cc1`, the “activity change, negative = cytotoxicity” value is 17.3%.

For the compound `Cc1ccc(NC(=O)C2CCC(=O)N2)cc1C` (stereo not given), the “activity change, negative = cytotoxicity” value was 2.02%.

Take `O=C(c1ccco1)N1N=C(c2cccs2)CC1c1ccco1` (stereo not given): the “activity change, negative = cytotoxicity” value is 21.6%.

Turning to `O=C(CN(c1ccccc1)S(=O)(=O)c1ccccc1)Nc1ccc(F)cc1`, the “activity change, negative = cytotoxicity” value was -12.7%.

Take `CCOC(=O)CSc1ncnc2c1cnn2-c1ccc(Cl)cc1`: the “activity change, negative = cytotoxicity” value was -1.93%.

Turning to `CCC(C)N(C(=O)CSc1ncnc2c1cnn2-c1ccccc1)C1CCS(=O)(=O)C1` (stereo not given), the “activity change, negative = cytotoxicity” value is -4.76%.

Take `O=C(NC(=S)Nc1ccccc1[N+](=O)[O-])c1ccccc1`: the “activity change, negative = cytotoxicity” value was 3.95%.

For `O=C(C[C@@H]1CC[C@@H]2[C@H](COC[C@@H](O)CN2C(=O)Nc2ccc(Cl)cc2)O1)NC1Cc2ccccc2C1`, the “activity change, negative = cytotoxicity” value was -3.74%.

As for `C[C@H](NC(=O)C[C@@H]1C=C[C@H](NC(=O)CN2CCOCC2)[C@H](CO)O1)c1ccccc1`, the “activity change, negative = cytotoxicity” value was 10.9%.

For the compound `Cc1cccc(C)c1NC(=O)C1(C)CCC(=O)N1CCCn1ccnc1` (stereo not given), the “activity change, negative = cytotoxicity” value is 19.7%.

As to `Cc1cc(C(=O)Nc2cccc3c2O[C@@H](CN(C)S(=O)(=O)c2ccccc2)[C@@H](C)CN([C@@H](C)CO)C3=O)n(C)n1`, the “activity change, negative = cytotoxicity” value was 0.215% [at 23.5 µM].

Consider `O=C(CN(c1ccccc1)S(=O)(=O)c1ccc(F)cc1)N1CCCCCC1`, for which the “activity change, negative = cytotoxicity” value was -1.12%.

In the case of `Cc1cccc(C)c1NC(=S)NN(Cc1ccccc1)c1ccccc1`, the “activity change, negative = cytotoxicity” value was 9.31%.

With `Cc1cc(OCC(=O)NC(C)c2ccccc2)ccc1[N+](=O)[O-]` (stereo not given), the “activity change, negative = cytotoxicity” value is 13%.

As to `O=S1(=O)CCC(N=Cc2cc(Br)ccc2O)C1` (stereo not given), the “activity change, negative = cytotoxicity” value is 0.537%.

For the compound `CNC[C@@H]1OCCCC[C@@H](C)Oc2ccc(NC(=O)NC(C)C)cc2C(=O)N([C@@H](C)CO)C[C@H]1C`, the “activity change, negative = cytotoxicity” value is 21.9%.

On to `COCCNC(=O)C[C@H]1C=C[C@H](NS(=O)(=O)c2ccc(C)cc2)[C@@H](CO)O1`, for which the “activity change, negative = cytotoxicity” value was 12%.

`CCN(CC)C(=O)CSc1ncnc2c1cnn2-c1ccccc1`: the “activity change, negative = cytotoxicity” value was 7.26%.

For `C/C=C/c1ccc([C@@H]2[C@@H](CNC(=O)C3CCC3)N(C(=O)NCCC)[C@H]2CO)cc1`, the “activity change, negative = cytotoxicity” value is 2.01%.

`C[C@H](CO)N1C[C@H](C)[C@H](CN(C)CC2CCCCC2)Oc2c(NS(C)(=O)=O)cccc2C1=O`: the “activity change, negative = cytotoxicity” value was 21%.

Regarding `COC(=O)C1=C(C)N(Cc2ccc(F)cc2)C(=S)NC1c1cccc(OC)c1` (stereo not given), the “activity change, negative = cytotoxicity” value is 33.4%.

`CNC(=O)CN(c1ccccc1)S(=O)(=O)c1ccc(F)cc1`: the “activity change, negative = cytotoxicity” value is 12.3% [at 28.5 µM].

On to `Cc1ccc(NC(=O)C(=O)NCCCN2CCCC2=O)c(C)c1`, for which the “activity change, negative = cytotoxicity” value was 9.87%.

For `C[C@H]1CN([C@@H](C)CO)C(=O)c2cc(-c3ccccc3)cnc2O[C@@H]1CN(C)C(=O)c1ccccn1`, the “activity change, negative = cytotoxicity” value was 7.47%.

On to `Cc1ccccc1-n1ncc2c(SCC(=O)NCc3cccs3)ncnc21`, for which the “activity change, negative = cytotoxicity” value was 11%.

For `C[C@@H]1CN([C@H](C)CO)C(=O)Cc2cc(NC(=O)CCCCCC(=O)Nc3ccccc3N)ccc2O[C@H]1CN(C)C(=O)Nc1ccccc1`, the “activity change, negative = cytotoxicity” value is 14%.

Consider `COc1ccc(NC(=S)NCc2ccccc2Cl)c(OC)c1`, for which the “activity change, negative = cytotoxicity” value was 13.3%.

Regarding `CC(NC(=O)COc1ccccc1-c1ccccc1)c1ccccc1` (stereo not given), the “activity change, negative = cytotoxicity” value is -0.383%.

Regarding `COCC#Cc1ccc2c(c1)O[C@H](CN(C)S(=O)(=O)c1ccc(OC)cc1)[C@H](C)CN([C@H](C)CO)S2(=O)=O`, the “activity change, negative = cytotoxicity” value is 1.28%.

Consider `CC(C)NC(=O)Nc1ccc2c(c1)C(=O)N([C@@H](C)CO)C[C@@H](C)[C@@H](CN(C)C(=O)NC1CCCCC1)OCCCC[C@H](C)O2`, for which the “activity change, negative = cytotoxicity” value is 11.5% [at 23.5 µM].

On to `CN1C[C@@H]2C(c3ccc(C(F)(F)F)cc3)C3(c4ccccc4)CC2(C3)[C@H]1c1ccccc1` (stereo not given in full), for which the “activity change, negative = cytotoxicity” value is 4.29%.

For the compound `O=C(CN(c1ccccc1)S(=O)(=O)c1ccc(F)cc1)NC1CCCCCC1`, the “activity change, negative = cytotoxicity” value is 0.111%.

Take `O=C(NC[C@@H]1[C@@H](c2ccccc2)[C@H](CO)N1C(=O)C1CCC1)NC1CCCC1`: the “activity change, negative = cytotoxicity” value was 1.26% [at 23.5 µM].

Turning to `CN1c2ccc(-c3ccc(F)cc3)cc2[C@H]2[C@H](CCN2S(=O)(=O)c2cccc(F)c2)[C@H]1CO`, the activity change, negative = cytotoxicity was 7.29% [at 6 µM].

For `CCNC(=O)CN(c1ccc(C)cc1)S(=O)(=O)c1ccc(SC)cc1`, the “activity change, negative = cytotoxicity” value was -0.741%.

Take `CNC(=O)CN(c1ccc(OC)cc1)S(=O)(=O)c1ccc(F)cc1`: the “activity change, negative = cytotoxicity” value is 11.8%.

Take `COc1ccc(CN(C)C[C@@H]2OCCCC[C@@H](C)Oc3ccc(NC(=O)c4ccccc4)cc3C(=O)N([C@H](C)CO)C[C@@H]2C)cc1`: the “activity change, negative = cytotoxicity” value is 14.1%.

As to `COc1ccc(C#Cc2ccc3c(c2)O[C@H](CN(C)C(C)=O)[C@@H](C)CN([C@@H](C)CO)S3(=O)=O)cc1`, the “activity change, negative = cytotoxicity” value was -7.97%.

For `CC(C)Oc1cccc(C(=O)NC(=S)Nc2ccccc2N2CCOCC2)c1`, the “activity change, negative = cytotoxicity” value is 4.56%.
